Binding signal data for one sequence are collected here from article PMC7862700, “An all-to-all approach to the identification of sequence-specific readers for epigenetic DNA modifications on cytosine”.

Holding throughout (assay): DAPPL (digital affinity profiling via proximity ligation, sequencing); 10 mM Tris-HCl pH 7.5, 50 mM NaCl, 1 mM DTT, 4% glycerol, room temperature, 30 min; GST-TFs on glutathione beads, 16-mer random dsDNA library, 0.1% formaldehyde crosslink after washing; high values mean tight binding
For one test, the target named is T1, FEV (Homo sapiens, UniProt Q99581 1-238).
T1 sequence: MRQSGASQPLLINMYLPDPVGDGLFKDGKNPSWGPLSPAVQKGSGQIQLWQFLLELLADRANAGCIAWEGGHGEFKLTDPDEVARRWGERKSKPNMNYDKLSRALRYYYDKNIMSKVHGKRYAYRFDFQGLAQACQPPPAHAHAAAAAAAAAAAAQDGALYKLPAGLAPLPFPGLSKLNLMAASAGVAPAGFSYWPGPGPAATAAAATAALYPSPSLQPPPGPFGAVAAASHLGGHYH
The conditions noted are these: protein: recombinant; tags: N-terminal GST; dsDNA, one strand shown. The method, boiled down:
(§1)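 GST fusions of human transcription factors were expressed in yeast and captured with glutathione beads. Once given DNA barcodes and pooled alongside a tag-only sample, they were incubated for 30 min at room temperature with 200 nmole of a random double-stranded 16-mer DNA library in Tris/NaCl/DTT/glycerol buffer, then washed, crosslinked (0.1% formaldehyde), proximity-ligated, PCR-amplified and sequenced on an Illumina NextSeq500. The binding signal of each hexamer is its read frequency for a factor divided by its frequency for the tag-only sample.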

The next test addresses ETV5 (Homo sapiens, UniProt P41161 1-510). The settings on record: protein: recombinant; tags: N-terminal GST; dsDNA, one strand shown. Put shortly:
as §1

The target in a further test is HSF1 (Homo sapiens, UniProt Q00613 1-529). The settings on record: protein: recombinant; tags: N-terminal GST; chain copies: 3; dsDNA, one strand shown. Put shortly:
as §1

The target of a further test is T2, SPIC (Homo sapiens, UniProt Q8N5J4 1-248).
T2 sequence: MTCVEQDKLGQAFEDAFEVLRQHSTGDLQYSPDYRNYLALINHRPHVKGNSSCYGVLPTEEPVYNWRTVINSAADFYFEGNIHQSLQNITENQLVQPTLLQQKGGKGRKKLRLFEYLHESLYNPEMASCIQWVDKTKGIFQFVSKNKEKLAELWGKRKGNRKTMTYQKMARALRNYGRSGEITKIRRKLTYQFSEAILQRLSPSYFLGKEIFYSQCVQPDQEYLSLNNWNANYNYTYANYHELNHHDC
The settings on record: protein: recombinant; tags: N-terminal GST; dsDNA, one strand shown. Put shortly: as §1

The next test addresses ELF4 (Homo sapiens, UniProt Q99607 1-663). The settings on record: protein: recombinant; tags: N-terminal GST; dsDNA, one strand shown. The method, boiled down: as §1
The next test concerns the target T3, ELK4 (Homo sapiens, UniProt P28324-2 1-405).
T3 sequence: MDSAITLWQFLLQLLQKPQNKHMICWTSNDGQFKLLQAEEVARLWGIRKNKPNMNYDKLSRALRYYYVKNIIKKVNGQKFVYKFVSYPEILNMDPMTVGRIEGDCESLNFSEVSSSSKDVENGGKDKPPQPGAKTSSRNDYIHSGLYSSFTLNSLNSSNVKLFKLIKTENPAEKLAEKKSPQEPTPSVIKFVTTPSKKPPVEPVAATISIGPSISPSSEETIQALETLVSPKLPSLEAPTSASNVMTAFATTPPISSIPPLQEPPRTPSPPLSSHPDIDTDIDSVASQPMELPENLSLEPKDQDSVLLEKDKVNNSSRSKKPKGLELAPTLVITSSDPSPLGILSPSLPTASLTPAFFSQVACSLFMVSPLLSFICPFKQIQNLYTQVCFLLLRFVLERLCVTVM
The settings on record: protein: recombinant; tags: N-terminal GST; dsDNA, one strand shown. Put shortly:
as §1

A further test deals with T4, ETV2 (Homo sapiens, UniProt O00321 1-342).
T4 sequence: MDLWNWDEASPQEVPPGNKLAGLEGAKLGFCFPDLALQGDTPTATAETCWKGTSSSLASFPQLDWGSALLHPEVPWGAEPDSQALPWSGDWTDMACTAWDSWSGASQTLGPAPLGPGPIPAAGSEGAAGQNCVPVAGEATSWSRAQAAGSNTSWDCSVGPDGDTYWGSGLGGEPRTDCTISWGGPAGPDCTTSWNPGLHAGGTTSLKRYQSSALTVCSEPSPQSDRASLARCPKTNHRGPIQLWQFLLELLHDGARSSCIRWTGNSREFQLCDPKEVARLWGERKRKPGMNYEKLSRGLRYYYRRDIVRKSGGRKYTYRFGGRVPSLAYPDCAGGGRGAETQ
The settings on record: protein: recombinant; tags: N-terminal GST; dsDNA, one strand shown. Put shortly:
as §1

For another test, the target named is T5, ELF3 (Homo sapiens, UniProt P78545 1-371).
T5 sequence: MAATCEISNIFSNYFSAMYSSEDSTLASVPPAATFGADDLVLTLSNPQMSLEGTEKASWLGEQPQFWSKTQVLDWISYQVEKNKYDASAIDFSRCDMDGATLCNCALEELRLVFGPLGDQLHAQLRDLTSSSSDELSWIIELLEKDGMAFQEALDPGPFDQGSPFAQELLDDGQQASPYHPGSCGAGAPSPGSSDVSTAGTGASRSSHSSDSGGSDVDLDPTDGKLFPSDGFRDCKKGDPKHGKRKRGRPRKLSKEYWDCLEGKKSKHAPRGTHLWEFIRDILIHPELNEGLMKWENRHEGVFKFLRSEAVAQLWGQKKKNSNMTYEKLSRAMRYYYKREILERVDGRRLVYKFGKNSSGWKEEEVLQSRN
The conditions noted are these: protein: recombinant; tags: N-terminal GST; dsDNA, one strand shown. The method, boiled down: as §1

The target in the next test is CRX (Homo sapiens, UniProt O43186 1-299). The settings on record: protein: recombinant; tags: N-terminal GST; dsDNA, one strand shown. The method, boiled down: as §1
Chain of CRX (O43186 whole entry): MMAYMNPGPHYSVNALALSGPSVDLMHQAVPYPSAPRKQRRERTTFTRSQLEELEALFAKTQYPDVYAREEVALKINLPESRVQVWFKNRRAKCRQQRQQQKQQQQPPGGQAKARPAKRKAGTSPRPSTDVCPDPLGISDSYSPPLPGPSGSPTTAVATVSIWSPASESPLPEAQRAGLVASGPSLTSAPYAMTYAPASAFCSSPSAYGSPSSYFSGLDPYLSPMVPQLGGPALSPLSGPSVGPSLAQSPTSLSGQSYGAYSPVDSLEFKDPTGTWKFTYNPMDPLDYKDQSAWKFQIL
A further test concerns the target ETV1 (Homo sapiens, UniProt P50549 1-477). The settings on record: protein: recombinant; tags: N-terminal GST; dsDNA, one strand shown. Put shortly:
as §1

For another test, the target named is T6, ERF (Homo sapiens, UniProt P50548 1-548).
T6 sequence: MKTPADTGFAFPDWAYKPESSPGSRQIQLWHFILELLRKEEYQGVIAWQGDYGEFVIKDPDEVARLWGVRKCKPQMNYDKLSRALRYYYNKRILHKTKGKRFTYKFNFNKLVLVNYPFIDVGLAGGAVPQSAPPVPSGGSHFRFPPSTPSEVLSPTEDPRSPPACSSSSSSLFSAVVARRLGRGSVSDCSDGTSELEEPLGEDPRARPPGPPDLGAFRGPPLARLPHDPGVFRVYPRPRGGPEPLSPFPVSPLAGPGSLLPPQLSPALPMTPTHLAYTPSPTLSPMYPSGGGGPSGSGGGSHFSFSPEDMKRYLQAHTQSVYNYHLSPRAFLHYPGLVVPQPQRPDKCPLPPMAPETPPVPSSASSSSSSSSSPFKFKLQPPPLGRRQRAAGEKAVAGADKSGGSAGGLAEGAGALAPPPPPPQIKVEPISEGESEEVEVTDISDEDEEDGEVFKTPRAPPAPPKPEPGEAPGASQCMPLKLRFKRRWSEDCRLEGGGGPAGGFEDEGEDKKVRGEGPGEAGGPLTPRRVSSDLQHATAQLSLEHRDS
The conditions noted are these: protein: recombinant; tags: N-terminal GST; dsDNA, one strand shown. The method, boiled down:
as §1

For another test, the target named is T7, ETV3L (Homo sapiens, UniProt Q6ZN32 1-361).
T7 sequence: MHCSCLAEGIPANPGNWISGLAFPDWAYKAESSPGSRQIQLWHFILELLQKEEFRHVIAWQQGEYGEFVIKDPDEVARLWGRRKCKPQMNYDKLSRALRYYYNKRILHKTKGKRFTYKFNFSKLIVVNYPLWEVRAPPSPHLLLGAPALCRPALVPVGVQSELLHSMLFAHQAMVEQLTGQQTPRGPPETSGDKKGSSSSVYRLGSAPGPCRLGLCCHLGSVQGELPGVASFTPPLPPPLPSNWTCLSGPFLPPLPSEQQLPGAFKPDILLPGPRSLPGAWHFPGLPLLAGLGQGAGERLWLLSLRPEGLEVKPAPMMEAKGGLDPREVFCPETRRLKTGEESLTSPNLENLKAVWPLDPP
The conditions noted are these: protein: recombinant; tags: N-terminal GST; dsDNA, one strand shown. The method, boiled down: as §1

The target in a further test is T8, ETS2 (Homo sapiens, UniProt P15036 1-469).
T8 sequence: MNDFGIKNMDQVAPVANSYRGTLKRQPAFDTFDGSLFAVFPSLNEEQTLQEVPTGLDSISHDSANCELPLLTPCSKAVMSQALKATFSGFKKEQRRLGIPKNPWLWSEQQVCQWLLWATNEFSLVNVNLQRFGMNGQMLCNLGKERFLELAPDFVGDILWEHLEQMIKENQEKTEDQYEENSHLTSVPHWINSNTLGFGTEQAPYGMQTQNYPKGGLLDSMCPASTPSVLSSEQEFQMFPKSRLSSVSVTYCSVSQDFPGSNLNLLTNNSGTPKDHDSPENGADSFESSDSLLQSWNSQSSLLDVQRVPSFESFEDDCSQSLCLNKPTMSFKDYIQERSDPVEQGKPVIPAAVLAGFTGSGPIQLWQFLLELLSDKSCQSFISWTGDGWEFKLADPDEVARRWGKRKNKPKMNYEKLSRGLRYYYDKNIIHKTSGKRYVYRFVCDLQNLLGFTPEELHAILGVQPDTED
The settings on record: protein: recombinant; tags: N-terminal GST; dsDNA, one strand shown. Put shortly:
as §1

The next test deals with T9, SPDEF (Homo sapiens, UniProt O95238 1-335).
T9 sequence: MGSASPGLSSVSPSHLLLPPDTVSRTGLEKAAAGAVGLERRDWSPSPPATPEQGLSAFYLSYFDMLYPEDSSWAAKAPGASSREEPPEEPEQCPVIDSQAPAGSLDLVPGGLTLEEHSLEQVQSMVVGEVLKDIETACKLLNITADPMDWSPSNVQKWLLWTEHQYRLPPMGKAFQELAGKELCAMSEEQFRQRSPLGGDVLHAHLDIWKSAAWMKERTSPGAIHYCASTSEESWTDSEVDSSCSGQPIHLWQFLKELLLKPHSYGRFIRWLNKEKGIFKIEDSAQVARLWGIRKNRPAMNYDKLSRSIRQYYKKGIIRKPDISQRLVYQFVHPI
The settings on record: protein: recombinant; tags: N-terminal GST; dsDNA, one strand shown. Put shortly:
as §1

The target in a further test is T10, ETV7 (Homo sapiens, UniProt Q9Y603 1-341).
T10 sequence: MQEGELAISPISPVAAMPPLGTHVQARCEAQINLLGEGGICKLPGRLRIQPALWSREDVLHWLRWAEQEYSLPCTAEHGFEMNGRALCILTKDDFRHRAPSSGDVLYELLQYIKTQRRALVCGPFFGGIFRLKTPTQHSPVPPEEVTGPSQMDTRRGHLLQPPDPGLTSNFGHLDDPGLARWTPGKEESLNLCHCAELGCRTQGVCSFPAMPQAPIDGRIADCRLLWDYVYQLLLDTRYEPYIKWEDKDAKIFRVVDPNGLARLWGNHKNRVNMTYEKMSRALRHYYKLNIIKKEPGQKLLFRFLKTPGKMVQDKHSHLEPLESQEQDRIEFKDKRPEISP
The conditions noted are these: protein: recombinant; tags: N-terminal GST; dsDNA, one strand shown. The method, boiled down:
as §1

A further test deals with T11, ELF5 (Homo sapiens, UniProt Q9UKW6-2 1-255).
T11 sequence: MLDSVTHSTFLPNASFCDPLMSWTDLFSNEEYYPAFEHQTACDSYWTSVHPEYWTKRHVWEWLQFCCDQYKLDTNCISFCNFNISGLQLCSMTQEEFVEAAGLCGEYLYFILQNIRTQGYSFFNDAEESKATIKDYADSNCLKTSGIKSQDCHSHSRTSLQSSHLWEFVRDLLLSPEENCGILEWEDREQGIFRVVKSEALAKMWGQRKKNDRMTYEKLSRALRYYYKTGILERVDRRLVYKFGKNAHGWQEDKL
The settings on record: protein: recombinant; tags: N-terminal GST; dsDNA, one strand shown. The method, boiled down:
as §1

Another test addresses T12, ETV3 (Homo sapiens, UniProt P41162-2 1-143).
T12 sequence: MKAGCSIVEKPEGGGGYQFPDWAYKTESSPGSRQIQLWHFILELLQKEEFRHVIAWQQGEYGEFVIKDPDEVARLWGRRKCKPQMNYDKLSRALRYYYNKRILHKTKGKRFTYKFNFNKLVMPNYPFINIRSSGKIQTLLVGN
The settings on record: protein: recombinant; tags: N-terminal GST; dsDNA, one strand shown. The method, boiled down:
as §1

A further test addresses ETV6 (Homo sapiens, UniProt P41212 1-452). The conditions noted are these: protein: recombinant; tags: N-terminal GST; dsDNA, one strand shown. The method, boiled down:
as §1

Chain of HSF1 (Q00613 whole entry): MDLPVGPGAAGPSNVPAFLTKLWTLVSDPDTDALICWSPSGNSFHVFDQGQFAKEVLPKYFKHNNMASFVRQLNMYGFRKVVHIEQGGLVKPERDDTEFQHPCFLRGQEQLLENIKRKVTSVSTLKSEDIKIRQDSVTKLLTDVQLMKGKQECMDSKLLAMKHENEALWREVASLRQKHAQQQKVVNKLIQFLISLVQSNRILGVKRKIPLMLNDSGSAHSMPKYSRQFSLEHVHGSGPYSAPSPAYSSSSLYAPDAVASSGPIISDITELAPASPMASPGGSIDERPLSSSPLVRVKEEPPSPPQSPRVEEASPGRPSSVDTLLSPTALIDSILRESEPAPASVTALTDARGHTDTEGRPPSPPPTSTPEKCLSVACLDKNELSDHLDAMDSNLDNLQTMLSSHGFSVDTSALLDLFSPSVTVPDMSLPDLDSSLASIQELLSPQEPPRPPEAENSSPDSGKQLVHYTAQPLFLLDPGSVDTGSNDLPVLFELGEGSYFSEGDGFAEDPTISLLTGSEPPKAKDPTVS
Chain of ETV6 (P41212 whole entry): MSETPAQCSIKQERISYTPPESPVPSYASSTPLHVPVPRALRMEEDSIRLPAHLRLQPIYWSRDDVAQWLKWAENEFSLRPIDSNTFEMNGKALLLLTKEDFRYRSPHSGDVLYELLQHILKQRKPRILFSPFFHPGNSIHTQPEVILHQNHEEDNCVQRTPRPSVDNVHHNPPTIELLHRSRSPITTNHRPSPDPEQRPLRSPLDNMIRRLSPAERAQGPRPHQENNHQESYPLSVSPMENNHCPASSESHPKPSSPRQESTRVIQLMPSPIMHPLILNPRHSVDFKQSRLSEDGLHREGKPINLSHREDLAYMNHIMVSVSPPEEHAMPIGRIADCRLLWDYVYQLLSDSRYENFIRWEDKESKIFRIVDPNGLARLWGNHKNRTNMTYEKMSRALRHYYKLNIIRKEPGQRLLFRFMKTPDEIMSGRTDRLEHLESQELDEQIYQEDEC
Chain of ELF4 (Q99607 whole entry): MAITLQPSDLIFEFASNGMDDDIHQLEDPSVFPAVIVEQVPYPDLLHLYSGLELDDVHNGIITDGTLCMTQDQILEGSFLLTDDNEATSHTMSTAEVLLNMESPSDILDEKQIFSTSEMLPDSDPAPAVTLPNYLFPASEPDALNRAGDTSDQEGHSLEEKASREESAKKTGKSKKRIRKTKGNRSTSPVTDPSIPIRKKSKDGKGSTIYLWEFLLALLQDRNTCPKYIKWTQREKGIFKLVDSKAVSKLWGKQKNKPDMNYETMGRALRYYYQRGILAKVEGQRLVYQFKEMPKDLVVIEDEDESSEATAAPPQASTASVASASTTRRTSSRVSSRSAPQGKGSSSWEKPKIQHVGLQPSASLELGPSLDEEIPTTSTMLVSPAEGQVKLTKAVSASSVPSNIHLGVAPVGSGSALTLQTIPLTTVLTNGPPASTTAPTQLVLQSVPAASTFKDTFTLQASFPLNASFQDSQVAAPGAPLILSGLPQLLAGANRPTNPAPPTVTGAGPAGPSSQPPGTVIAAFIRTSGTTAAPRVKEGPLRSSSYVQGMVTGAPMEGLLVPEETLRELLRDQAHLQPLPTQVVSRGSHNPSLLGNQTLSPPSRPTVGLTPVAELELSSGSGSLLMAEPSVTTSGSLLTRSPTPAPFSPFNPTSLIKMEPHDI
Chain of ETV5 (P41161 whole entry): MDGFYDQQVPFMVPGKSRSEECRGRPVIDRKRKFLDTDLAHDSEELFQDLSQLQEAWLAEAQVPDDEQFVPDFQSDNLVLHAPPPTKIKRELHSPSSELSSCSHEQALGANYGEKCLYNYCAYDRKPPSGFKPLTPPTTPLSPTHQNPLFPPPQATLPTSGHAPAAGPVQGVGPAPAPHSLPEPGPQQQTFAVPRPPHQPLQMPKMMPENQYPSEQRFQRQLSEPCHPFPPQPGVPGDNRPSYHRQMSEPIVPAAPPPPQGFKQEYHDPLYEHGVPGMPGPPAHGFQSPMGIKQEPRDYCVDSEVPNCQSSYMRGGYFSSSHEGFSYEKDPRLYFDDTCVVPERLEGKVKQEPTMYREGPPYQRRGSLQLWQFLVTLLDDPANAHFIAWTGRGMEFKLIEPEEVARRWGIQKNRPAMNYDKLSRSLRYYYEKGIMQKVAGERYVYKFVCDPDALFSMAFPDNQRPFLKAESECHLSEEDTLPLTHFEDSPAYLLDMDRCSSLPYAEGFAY
Chain of ETV1 (P50549 whole entry): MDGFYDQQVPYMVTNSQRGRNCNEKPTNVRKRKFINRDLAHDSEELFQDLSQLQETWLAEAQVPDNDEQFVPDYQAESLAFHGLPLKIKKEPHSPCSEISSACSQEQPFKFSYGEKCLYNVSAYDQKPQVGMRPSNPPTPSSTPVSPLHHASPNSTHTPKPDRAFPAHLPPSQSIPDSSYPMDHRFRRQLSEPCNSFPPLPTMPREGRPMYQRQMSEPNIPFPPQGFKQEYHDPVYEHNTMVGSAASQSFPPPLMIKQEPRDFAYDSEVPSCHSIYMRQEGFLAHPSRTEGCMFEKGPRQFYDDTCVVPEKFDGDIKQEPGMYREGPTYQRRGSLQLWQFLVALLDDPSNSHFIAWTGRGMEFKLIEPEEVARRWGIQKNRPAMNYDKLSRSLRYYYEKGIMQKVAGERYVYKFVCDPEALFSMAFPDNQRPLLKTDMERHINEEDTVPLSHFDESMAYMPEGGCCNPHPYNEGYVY

Take CCATAT: the binding signal with FEV was 1.24 fold enrichment (6-mer frequency, TF over GST control); with ETV5 it was 1.24 fold enrichment (6-mer frequency, TF over GST control); in the test with HSF1 it was 1.12 fold enrichment (6-mer frequency, TF over GST control); with SPIC, 1.31 fold enrichment (6-mer frequency, TF over GST control); with ELF4 it was 1.17 fold enrichment (6-mer frequency, TF over GST control); with ELK4, 1.13 fold enrichment (6-mer frequency, TF over GST control). Moreover, the binding signal is 1.29 fold enrichment (6-mer frequency, TF over GST control) with ETV2; 1.37 fold enrichment (6-mer frequency, TF over GST control) in the test with ELF3; 1.09 fold enrichment (6-mer frequency, TF over GST control) with CRX; 1.2 fold enrichment (6-mer frequency, TF over GST control) with ETV1; 1.23 fold enrichment (6-mer frequency, TF over GST control) with ERF; 1.27 fold enrichment (6-mer frequency, TF over GST control) with ETV3L. The binding signal is 1.22 fold enrichment (6-mer frequency, TF over GST control) in the test with ETS2; 1.33 fold enrichment (6-mer frequency, TF over GST control) in the test with SPDEF; 1.16 fold enrichment (6-mer frequency, TF over GST control) in the test with ETV7; 1.24 fold enrichment (6-mer frequency, TF over GST control) with ELF5; 1.19 fold enrichment (6-mer frequency, TF over GST control) with ETV3; 1.15 fold enrichment (6-mer frequency, TF over GST control) with ETV6.
